Assay results reported in PubChem BioAssay.

What was measured:
[1] = system: Botulinum neurotoxin type F light chain protease (Clostridium botulinum); experiment: Clostridium botulinum type F light chain protease inhibitors, microsphere substrate cleavage, validation (AID 588459); conditions: multiplex microsphere protease substrate cleavage assay, flow cytometry; at 10 µM; stronger effect = higher value
[2] = target: Botulinum neurotoxin type A (Clostridium botulinum) (UniProt P0DPI0); experiment: BoNT/A light chain protease inhibitors, biochemical, multiplex microsphere flow cytometry, validation set (AID 588460); conditions: at 10 µM, stronger effect = higher value
Chain of Botulinum neurotoxin type A (Clostridium botulinum) (P0DPI0 whole entry, looked up): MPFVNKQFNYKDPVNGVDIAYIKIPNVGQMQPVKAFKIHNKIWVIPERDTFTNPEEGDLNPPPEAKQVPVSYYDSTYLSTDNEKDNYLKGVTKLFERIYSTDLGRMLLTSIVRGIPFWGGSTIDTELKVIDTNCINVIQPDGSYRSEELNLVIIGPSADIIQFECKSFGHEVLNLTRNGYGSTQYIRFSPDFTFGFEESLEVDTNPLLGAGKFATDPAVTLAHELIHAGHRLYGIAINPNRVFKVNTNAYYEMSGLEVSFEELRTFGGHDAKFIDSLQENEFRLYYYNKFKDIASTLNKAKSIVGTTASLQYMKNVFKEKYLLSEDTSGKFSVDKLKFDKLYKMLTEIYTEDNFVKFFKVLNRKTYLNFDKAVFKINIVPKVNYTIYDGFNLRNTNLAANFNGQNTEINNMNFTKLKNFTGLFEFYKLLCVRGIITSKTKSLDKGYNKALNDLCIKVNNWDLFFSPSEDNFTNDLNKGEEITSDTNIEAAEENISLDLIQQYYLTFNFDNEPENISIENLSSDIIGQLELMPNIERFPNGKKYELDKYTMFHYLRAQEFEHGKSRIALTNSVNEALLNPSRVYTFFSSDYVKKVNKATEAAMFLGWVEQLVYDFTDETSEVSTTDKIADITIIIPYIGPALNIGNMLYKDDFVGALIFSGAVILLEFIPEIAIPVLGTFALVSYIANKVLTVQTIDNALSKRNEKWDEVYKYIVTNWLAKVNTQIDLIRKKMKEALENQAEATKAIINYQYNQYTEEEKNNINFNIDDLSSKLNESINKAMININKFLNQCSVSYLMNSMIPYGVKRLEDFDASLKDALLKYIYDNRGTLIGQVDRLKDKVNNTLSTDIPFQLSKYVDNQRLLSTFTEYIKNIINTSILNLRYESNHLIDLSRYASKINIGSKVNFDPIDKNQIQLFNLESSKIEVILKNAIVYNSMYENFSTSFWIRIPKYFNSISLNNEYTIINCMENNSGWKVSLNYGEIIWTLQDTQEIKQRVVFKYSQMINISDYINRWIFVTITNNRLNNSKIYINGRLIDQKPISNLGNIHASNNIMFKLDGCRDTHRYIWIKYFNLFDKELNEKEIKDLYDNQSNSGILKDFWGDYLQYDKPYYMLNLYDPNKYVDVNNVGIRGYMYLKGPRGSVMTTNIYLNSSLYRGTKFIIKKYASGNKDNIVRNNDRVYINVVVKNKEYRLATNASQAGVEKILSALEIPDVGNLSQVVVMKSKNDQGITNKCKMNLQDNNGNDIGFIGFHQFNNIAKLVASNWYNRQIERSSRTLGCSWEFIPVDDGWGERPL

[3] = target: Lethal factor (Bacillus anthracis) (UniProt P15917); experiment: Bacillus anthracis lethal factor inhibition, microsphere flow cytometry protease assay, validation at 10 µM (AID 588461); conditions: multiplex microsphere protease cleavage assay, stronger effect = higher value
Chain of Lethal factor (Bacillus anthracis) (P15917 whole entry, looked up): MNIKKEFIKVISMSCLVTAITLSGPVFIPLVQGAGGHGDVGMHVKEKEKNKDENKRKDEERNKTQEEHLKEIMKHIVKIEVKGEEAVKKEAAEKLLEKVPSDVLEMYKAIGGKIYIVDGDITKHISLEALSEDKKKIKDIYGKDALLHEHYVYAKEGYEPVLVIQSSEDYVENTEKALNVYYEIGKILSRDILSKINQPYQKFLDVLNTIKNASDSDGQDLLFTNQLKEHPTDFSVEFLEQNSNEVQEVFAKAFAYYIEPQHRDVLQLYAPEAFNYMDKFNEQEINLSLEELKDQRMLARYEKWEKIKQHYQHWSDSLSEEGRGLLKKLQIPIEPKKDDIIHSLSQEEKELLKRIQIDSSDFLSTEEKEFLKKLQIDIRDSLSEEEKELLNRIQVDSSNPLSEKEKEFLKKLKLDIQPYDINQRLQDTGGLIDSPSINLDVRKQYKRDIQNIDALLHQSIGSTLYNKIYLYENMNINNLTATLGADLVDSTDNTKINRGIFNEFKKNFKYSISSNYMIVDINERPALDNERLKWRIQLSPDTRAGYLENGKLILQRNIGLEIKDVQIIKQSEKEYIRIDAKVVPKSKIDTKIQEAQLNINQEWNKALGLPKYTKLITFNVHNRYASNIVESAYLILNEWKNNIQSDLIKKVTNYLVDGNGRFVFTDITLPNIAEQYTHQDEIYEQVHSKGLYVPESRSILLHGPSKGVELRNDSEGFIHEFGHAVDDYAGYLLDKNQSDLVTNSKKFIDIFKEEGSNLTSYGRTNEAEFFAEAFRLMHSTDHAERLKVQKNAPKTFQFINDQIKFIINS

Measured: inhibition

CC12CCC(C(=O)NCc3ccccn3)(OC1=O)C2(C)C (stereo not drawn)
inactive: [1] -1.4% | [2] -1.3% | [3] 3%

O=C(O)CC(O)C(=O)O (stereo not drawn)
inactive: [1] -3.1% | [2] -0.9% | [3] 3.8%

CC12CN3CC(C)(CN(C1)C3c1ccc(Br)cc1O)C2 (stereo not drawn)
inactive: [1] -1.8% | [2] -1.2% | [3] -7.5%

O=C(NO)c1ccccc1O
inactive: [1] 3.3% | [2] 2% | [3] -4%

O=C(/C=C/c1ccccc1)c1ccccc1
inactive: [1] -1.7% | [2] -0.6% | [3] -0.6%

CC(C)c1ccc(/C=C/C(=O)O)cc1
inactive: [1] 1.6% | [2] -0.1% | [3] 11%

COc1ccc(/C=C2\CCn3c2nc2cc(C(=O)O)ccc2c3=O)cc1OC
inactive: [1] 1.4% | [2] 1% | [3] 8%

CC(=O)Nc1c(I)c(NC(C)=O)c(I)c(C(=O)O)c1I
inactive: [1] -0.5% | [2] -1.9% | [3] 0.5%

CCOC(=O)c1c(C)oc2cc(Br)c(OC(C)C(=O)OCC)cc12 (stereo not drawn)
inactive: [1] -0.6% | [2] 0.5% | [3] -2.8%

Cc1ccc2nc(NC3=NC(CC(=O)O)C(=O)N3)nc(C)c2c1 (stereo not drawn)
inactive: [1] -1.7% | [2] -1% | [3] -4.8%

O=Cc1ccc(OC(=O)c2cccnc2)cc1
inactive: [1] 0.2% | [2] -0.7% | [3] -3.8%

COc1ccccc1-c1c(C(F)(F)F)oc2cc(OC(=O)c3ccc([N+](=O)[O-])cc3)ccc2c1=O
inactive: [1] 0.7% | [2] -0.5% | [3] 3.7%

COc1ccccc1NC(=O)C12CCC(C)(C(=O)C1)C2(C)C (stereo not drawn)
inactive: [1] -1% | [2] 0.8% | [3] 0.3%

Cc1c(O)c(=O)ccn1C
inactive: [1] 3.3% | [2] -1% | [3] 0.9%

COc1ccc(C(=O)O)cc1F
inactive: [1] -1.9% | [2] -0.6% | [3] -1.1%

N/C(Cc1ccc(Cl)cc1Cl)=N\OC(=O)c1ccc(Br)o1
inactive: [1] -0.8% | [2] -2.5% | [3] -7.4%

COCCCN1C(=O)C(=O)/C(=C(/O)c2ccc3c(c2)CC(C)O3)C1c1cccnc1 (stereo not drawn)
inactive: [1] -3% | [2] -2.1% | [3] 3.5%

C/C(=N\N=C1\NC(=O)C(CC(=O)Nc2ccc(Cl)cc2)S1)c1ccco1 (stereo not drawn)
inactive: [1] -0.1% | [2] 0.1% | [3] -0.2%

COc1ccc2c(c1)[nH]c1c(=O)n(Cc3ccccn3)cnc12
inactive: [1] 3.9% | [2] -1% | [3] -4.7%

Cc1cc(=O)c2c(O)c(O)ccc2o1
inactive: [1] 1.8% | [2] 2.5% | [3] -0.2%

CCOC(=O)N1CCN(Cc2nc(Cc3cccc(F)c3)no2)CC1
inactive: [1] 1.3% | [2] 0% | [3] 3.3%

O=C(c1cc2cc(Br)ccc2o1)N1CCCCC1
inactive: [1] 5.3% | [2] -0.6% | [3] 8.5%

CC(C)=CCCC1=CCC2C(=O)NNC(=O)C2C1 (stereo not drawn)
inactive: [1] -1.6% | [2] -1% | [3] 3%

O=C(O)C1CCN(C(=O)COc2ccc3c4c(c(=O)oc3c2)CCC4)CC1
inactive: [1] 3% | [2] -1.1% | [3] 2.5%

COc1ccc(C2c3c(n[nH]c3C)CC(C)(O)C2C(C)=O)cc1OC (stereo not drawn)
inactive: [1] 4% | [2] 0.1% | [3] -2.7%

NS(=O)(=O)c1ccc(CNC(=O)c2cc(-c3ccccc3)nc3ccccc23)cc1
inactive: [1] 0.5% | [2] 0.4% | [3] -4.8%

CCOc1ccc(C(=O)C(C)=O)c(OCC)c1
inactive: [1] 4.3% | [2] 1% | [3] 7.8%

CCNC1=C(Cl)C(=O)c2ccccc2C1=O
inactive: [1] 1.2% | [2] -0.3% | [3] -6%

Cc1ccc2c(c1)c(=O)c1c3n2CCN(C(=O)CCl)C3CC1 (stereo not drawn)
inactive: [1] -11.4% | [2] -1.3% | [3] -32.4%

CCC(C)n1ncn(-c2ccc(N3CCN(c4ccc(OCC5COC(Cn6cncn6)(c6ccc(Cl)cc6Cl)O5)cc4)CC3)cc2)c1=O (stereo not drawn)
inactive: [1] 2.7% | [2] -0.4% | [3] 4.4%

CC(C)CN1CCN(Cc2cccn2-c2ccccn2)CC1CCO (stereo not drawn)
inactive: [1] -0.4% | [2] -0.5% | [3] 3.6%
